Data on 67 compounds can be found in ChEMBL document CHEMBL4513216, “Probing the Open Global Health Chemical Diversity Library for Multistage-Active Starting Points for Next-Generation Antimalarials” (ACS Infect Dis, 2020).

Each structure is given as a SMILES string. Out of some 69,000 compounds screened, about 8,600 (12%) showed an effect of 50% or more. This excerpt belongs to a sample that is enriched for strong results.

This experiment has as its system Plasmodium berghei. Description: Screen against P. berghei liver stage (PbLuc), transformed with Luciferase, at 10uM. The experiment is classed as functional, HepG2. The following applies: tested at 10 uM.
`COCC(=O)NC(c1ccc(Cl)cc1)C(F)(F)F` (configuration not stated): the INHIBITION was -21.8%.

As to `Cc1cnc(N2CCC3(CC2)CC3CNC(=O)N(C)C)nc1` (configuration not stated), the INHIBITION is given as 7.24%.

Consider `Cc1cccc(-n2ncc3c2CCCC3NCC(C)(C)CO)c1C` (configuration not stated), for which the INHIBITION was found to be 58.5%.

As for `Cn1c(-c2ccc(F)cc2)cn2cc(C(=O)N3CC[C@@H](O)C3)nc2c1=O`, the INHIBITION is 40.7%.

In the case of `c1cc(C2CC2)n2cnc(C3CN(Cc4nccs4)CCO3)c2c1` (configuration not stated), the INHIBITION stood at 15.7%.

As to `Cc1cc(C)n(-c2ccc(C(=O)NCC(c3cccs3)N(C)C)cc2)n1` (configuration not stated), the INHIBITION was 30%.

As for `CCN(C(=O)c1cccc2c1OCO2)c1ccccc1`, the INHIBITION is on record as 55.9%.

On to `CCCN1CCc2[nH]cnc2C12CCN(C(=O)Cn1ccnc1C)CC2`, for which the INHIBITION came out at 57%.

Consider `O=C(c1n[nH]cc1Br)N1CCOCC1`, for which the INHIBITION came out at 33.3%.

On to `CC(C)c1noc(-c2ccc(NCCCC3CCOC3)nc2)n1` (configuration not stated), for which the INHIBITION worked out at 43.9%.

For the compound `COc1ccc(OCCN2CCN(Cc3nccn3C)CC2)cc1`, the INHIBITION was 14.1%.

As for `CN1C[C@@H](C(=O)N(C)C)[C@@]2(CCc3ccccc3C(=O)N2)C1`, the INHIBITION came to 4.41%.

`COc1ccc(-n2nnc(C(N)=O)n2)cc1`: the INHIBITION is -8.07%.

Take `c1ccc(-c2cc(CN3CCCCCC3c3ccco3)on2)nc1` (configuration not stated): the INHIBITION is reported as -15%.

With `Cc1nccn1[C@@H]1CC[C@@H](NC(=O)Cn2c(C)nc3ccccc32)[C@H]1O`, the INHIBITION came out at 23.9%.

Take `CCc1ccc(CN(Cc2ccco2)C(C)C(C)C)nc1` (configuration not stated): the INHIBITION is reported as 60.7%.

On to `Cc1nc(C)n(CC2CCCCN2CCOc2cccc(C#N)c2)n1` (configuration not stated), for which the INHIBITION worked out at 21.5%.

Take `COCCC(=O)N1CCCC2(CCC(=O)N2CCOC)CC1` (configuration not stated): the INHIBITION is 54.9%.

Regarding `Cc1nc(C2CCCN2C(=O)COc2ccccc2)ncc1C(N)=O` (configuration not stated), the INHIBITION stood at 52%.

`CC(=O)N1CCC(NC(=O)CN2CCCc3c(F)ccc(C)c32)CC1`: the INHIBITION worked out at 9.16%.

As for `Cc1cccc(C)c1Nc1noc2c1CN(C(=O)c1cn(C)cn1)CC2`, the INHIBITION was determined as 25.4%.

For `CC(C)n1ncc2c1NC(=O)CC21C(=O)Nc2c(Br)cc(Cl)cc21` (configuration not stated), the INHIBITION stood at 59.3%.

Take `CS(=O)(=O)c1cc(Cl)cnc1C1CCN(C(=O)C2CCCO2)CC1` (configuration not stated): the INHIBITION is 12.75%.

In the case of `Cc1occc1C(=O)N1CCCC2(CCN(c3ccccc3)C2=O)C1` (configuration not stated), the INHIBITION was found to be -54.5%.

On to `O=C(Cn1cc(-c2ccccc2)cn1)N1CCNC1=O`, for which the INHIBITION turned out to be -7.53%.

For `CN(Cc1ccc(C2CC(=O)Nc3n[nH]cc32)o1)S(C)(=O)=O` (configuration not stated), the INHIBITION is -38.1%.

Turning to `CC(C)(NC(=O)CCc1ccco1)c1ccc2c(c1)OCCO2`, the INHIBITION was determined as 10.6%.

With `CC(C)SCc1cccc(NC(=O)NC(C)c2nc[nH]n2)c1` (configuration not stated), the INHIBITION is given as 5.33%.

Regarding `CN1CCN(C2CCN(C(=O)CCC3CCCC3)CC2)CC1`, the INHIBITION is 29.8%.

As for `Clc1ccc(OCCN2CCN(CCn3cncn3)CC2)cc1`, the INHIBITION is on record as 47.4%.

For the compound `Cc1nnc(N2C[C@H](OCc3cccnc3)[C@H]3OCCC[C@H]32)s1`, the INHIBITION was 47.9%.

On to `CNCC(=O)N1CCCC(c2ccnc(Nc3cnccn3)n2)C1` (configuration not stated), for which the INHIBITION was 15.9%.

As for `CN(CC1(CO)CC1)C(=O)C1CCC(=O)N(Cc2ccc(Cl)cc2)C1` (configuration not stated), the INHIBITION is 70.4%.

For the compound `COCC(=O)N1CCN(C)C(=O)C(Cc2ccc(-c3cccs3)cc2)C1` (configuration not stated), the INHIBITION is reported as 6.26%.

As for `COc1cccc(CNCCc2cc(F)cc3c2OCOC3)c1OC`, the INHIBITION was 30%.

On to `CC1CN(CC(=O)NC2CCOCC2)CCN1Cc1nccn1C` (configuration not stated), for which the INHIBITION is 29.305%.

For the compound `Cc1nc(C)n(CC2CCCN(Cc3cccc4c3OCCO4)C2)n1` (configuration not stated), the INHIBITION amounted to 38.8%.

Consider `O=C(Nc1cccc(F)c1)C1=NOC2(CCNCC2)C1`, for which the INHIBITION is on record as -2.41%.

With `CC(=O)N1CCN(c2cc(CCNC(=O)C(C)C)nc(C3CC3)n2)CC1`, the INHIBITION amounted to 18.3%.

For the compound `COc1cc(N2CCCC3(CCN(c4cncnc4)C3=O)C2)ncn1` (configuration not stated), the INHIBITION turned out to be 53%.

As for `Cc1nc(CN2CCC23CCN(C(=O)c2ccncc2)CC3)cs1`, the INHIBITION was determined as 12.7%.

In the case of `Cc1ccccc1CSc1ncccc1C(=O)N(C)C`, the INHIBITION is on record as -13.2%.

With `COc1ccc(F)c(CN2CCCC(O)(CNCc3ccoc3)C2=O)c1` (configuration not stated), the INHIBITION was 34.1%.

Consider `COc1cc(F)ccc1C(C(=O)O)N(C)Cc1ccon1` (configuration not stated), for which the INHIBITION is reported as -66.4%.

Take `Cc1cc(NC(=O)CN2CCCC2c2noc(C(C)C)n2)n(C)n1` (configuration not stated): the INHIBITION is reported as 6.81%.

Consider `CNC(=O)CN1CCC2(CCCN(CC3CCOC3)C2)CC1` (configuration not stated), for which the INHIBITION stood at 8.6%.

Regarding `CCN(CCC(F)(F)F)C(=O)Nc1cccc(N2CCOCC2)c1`, the INHIBITION is 3.47%.

Regarding `O=C(c1ccco1)N1C[C@H]2CN(Cc3cccc(F)c3)C(=O)[C@H]2C1`, the INHIBITION was found to be 1.94%.

With `COCC(=O)N1CCC(c2cc(C(F)(F)F)c3c(C)noc3n2)CC1`, the INHIBITION amounted to 9.93%.

As for `CN(C)c1nc(NCCCN2CCc3ccccc32)ncc1F`, the INHIBITION was determined as 55.1%.

Take `Cn1cc(C2CCCN2C(=O)CCCc2ccccn2)cn1` (configuration not stated): the INHIBITION is listed as 62.6%.

As for `OC1CCN(c2ccnc(NCCc3ccccc3Cl)n2)CC1`, the INHIBITION was 39.1%.

With `CC(C)N(C)Cc1cnc2n1CCN(Cc1ccsc1)C2`, the INHIBITION came out at 21.4%.

For `O=C(c1cc[nH]n1)N(Cc1ccc(F)cc1)CC1CC1`, the INHIBITION is recorded as -24%.

Regarding `CSC1=Nc2c(cnn2-c2ccc(Cl)cc2)C2=NCCCN12`, the INHIBITION is given as 64.8%.

Consider `CNS(=O)(=O)Cc1cccc(CNc2ccc(Cl)cn2)c1`, for which the INHIBITION is 45.2%.

For the compound `O=C(NC1CC2(CCN(CCO)CC2)c2ccccc21)c1ccncc1` (configuration not stated), the INHIBITION came to 49.7%.

Consider `CN(C)c1nc2cn(C3CCSCC3)c(=O)c-2c[nH]1`, for which the INHIBITION is on record as 18.65%.

Take `CCn1cc(NC(=O)NCCc2ccc3c(c2)OCCO3)cn1`: the INHIBITION was found to be -27.8%.

For the compound `Cn1ncc2c1CCCC2NCc1cccc(C(F)(F)F)c1` (configuration not stated), the INHIBITION turned out to be 89.1%.

As to `O=C(c1cnc2ccccn12)N1CCCC(c2ccn[nH]2)C1` (configuration not stated), the INHIBITION worked out at -0.71%.

Take `CC(C)NC(=O)C1CN(C(=O)CCc2ccccc2)CC12CCOCC2` (configuration not stated): the INHIBITION was found to be 20.9%.

Take `CC(C)c1sc(Br)nc1C(=O)NCc1ccncc1`: the INHIBITION is given as 45.3%.

In the case of `COc1cccc(CC(=O)N2CCC(O)(C(F)(F)F)C2)c1` (configuration not stated), the INHIBITION amounted to 49.1%.

For `Cc1cc(C(=O)N2CCn3cc(CN4CCCCC4)nc3C2)no1`, the INHIBITION is given as 17.1%.

In the case of `CCn1ccnc1CN1CCN(CC(O)c2cccc(F)c2)CC1` (configuration not stated), the INHIBITION is listed as -94.9%.

For `CCC(C)C(=O)NS(=O)(=O)c1ccc(C#N)cc1C(F)(F)F` (configuration not stated), the INHIBITION was determined as 9.54%.
